# PubChem BioAssay (NCATS)
# Values joined by “and” are separate entries in the source; they are usually repeats but may differ in a detail not shown here. Equal values may be shown once. Records with an inconclusive call do not appear. Entries that show only a call come without a potency. More than one record can exist for a structure, and the calls need not agree. Active and inactive are the calls of the source. Calls come from the whole dose curve; as a rule, active = well fitted inhibition curve with a large enough effect; inconclusive = small, poorly fitted or top-dose-only effect; inactive = flat fitted curve, though single readings scatter.
# Target: Phospholipid hydroperoxide glutathione peroxidase GPX4 (Homo sapiens) (UniProt P36969)
# Experiment: Primary qHTS Assay for Inhibitors of Recombinant Selenoprotein Glutathione Peroxidase 4 (GPX4) (AID 1845192); note: nearly all actives have a fitted effect of over 65% in size
# Details: recombinant GPX4, GR-coupled NADPH fluorescence, 15 min; series mostly up to 50 µM
# How it was run: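 GR-coupled assay: recombinant GPX4 preincubated 30 min with compound at room temperature; final 200 nM GPX4, 1 mM GSH, 0.5 mM cumene hydroperoxide, 0.5 mM NADPH, 100 nM GR, 0.01% BSA, pH 7.5 Tris. NADPH fluorescence (340/450 nm) read at 0 and 15 min.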
# Potency is the fitted concentration of half-maximal effect.
# Chain of Phospholipid hydroperoxide glutathione peroxidase GPX4 (Homo sapiens) (P36969 whole entry, looked up): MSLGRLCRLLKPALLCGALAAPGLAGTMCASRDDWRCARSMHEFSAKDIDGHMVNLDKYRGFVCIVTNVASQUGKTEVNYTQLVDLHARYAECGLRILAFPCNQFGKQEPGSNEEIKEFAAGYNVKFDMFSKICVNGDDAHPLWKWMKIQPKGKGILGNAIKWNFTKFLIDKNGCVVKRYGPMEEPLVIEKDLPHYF
SMILES,Potency,"activity change, negative = inhibition"
O=C(O[C@H]1CN2CCC1CC2)N1CCc2ccccc2[C@@H]1c1ccccc1,inactive,–
CO[C@@]1(NC(=O)C2SC(=C(C(N)=O)C(=O)O)S2)C(=O)N2C(C(=O)O)=C(CSc3nnnn3C)CS[C@@H]21 (stereo not given in full),17.8 µM (active),–
CC(C)[C@H](N)C(=O)OCC(CO)OCn1cnc2c(=O)[nH]c(N)nc21 (stereo not given in full),inactive,–
CCN(CC)CCOC(=O)c1cccnc1,inactive,–
NS(=O)(=O)c1cc2c(cc1Cl)NC(Cc1ccccc1)NS2(=O)=O (stereo not given),inactive,–
Oc1cc(O)cc(O)c1,inactive,–
C[N@+]12CCCC[C@@H]1CCC(=C(c1cccs1)c1cccs1)C2,inactive,–
COC(=O)[C@@H](N)CS,10 µM (active),–
OCCOCCOCCO,inactive,–
Cc1ccc(S(=O)(=O)O)cc1C,inactive,–
NC(=O)OCC(O)COc1ccc(Cl)cc1 (stereo not given),inactive,–
COc1ccc(-c2noc(CC(=O)O)c2-c2ccc(OC)cc2)cc1,inactive,–
CC1(C)[C@@H]2CC[C@@]1(C)[C@H](OC(=O)CSC#N)C2,inactive,–
CC1(O)CCC(C(C)(C)O)CC1 (stereo not given),inactive,–
CCOC(=O)[C@@H](N)CS,14.1 µM (active),–
C[C@H](CCC(=O)O)[C@H]1CC[C@H]2[C@@H]3[C@H](O)C[C@@H]4C[C@H](O)CC[C@]4(C)[C@H]3C[C@H](O)[C@]12C,inactive,–
CCCCCc1ccc(C)cc1O,inactive,–
CCCCC(O)c1ccccc1 (stereo not given),inactive,–

SMILES,Potency,"activity change, negative = inhibition"
N[C@@H](Cc1cc(I)c(Oc2ccc(O)c(I)c2)c(I)c1)C(=O)O,inactive and 14.1 µM (active),–
S=C1SCN(Cc2ccccc2)CN1Cc1ccccc1,15.8 µM (active),–
CC1=CC(=C(c2ccc(N)cc2)c2ccc(N)cc2)C=CC1=N,inactive,–
CC(CN1c2ccccc2Sc2cccnc21)N(C)C (stereo not given),inactive,–
CC(C)(C)c1ccc2c(S(=O)(=O)O)c(C(C)(C)C)ccc2c1,12.6 µM (active),–
CC[C@H]1OC(=O)C[C@@H](O)[C@H](C)[C@@H](O[C@@H]2O[C@H](C)[C@@H](O[C@H]3C[C@@](C)(O)[C@@H](O)[C@H](C)O3)[C@H](N(C)C)[C@H]2O)[C@@H](CC=O)C[C@@H](C)C(=O)/C=C/C(C)=C/[C@@H]1CO[C@@H]1O[C@H](C)[C@@H](O)[C@@H](OC)[C@H]1OC,inactive,–
O=C(OC[C@H]1O[C@@H](OC(=O)c2cc(O)c(O)c(OC(=O)c3cc(O)c(O)c(O)c3)c2)[C@H](OC(=O)c2cc(O)c(O)c(OC(=O)c3cc(O)c(O)c(O)c3)c2)[C@@H](OC(=O)c2cc(O)c(O)c(OC(=O)c3cc(O)c(O)c(O)c3)c2)[C@@H]1OC(=O)c1cc(O)c(O)c(OC(=O)c2cc(O)c(O)c(O)c2)c1)c1cc(O)c(O)c(OC(=O)c2cc(O)c(O)c(O)c2)c1,4.47 µM (active),–
Cc1cc(-c2ccc(N=Nc3c(S(=O)(=O)O)cc4cc(S(=O)(=O)O)cc(N)c4c3O)c(C)c2)ccc1N=Nc1c(S(=O)(=O)O)cc2cc(S(=O)(=O)O)cc(N)c2c1O,inactive,–
CC(C)(C)NCC(O)c1ccc(O)c(CO)n1 (stereo not given),12.6 µM (active),–
NC(=O)c1ccc[n+]([C@@H]2O[C@H](COP(=O)([O-])OP(=O)(O)OC[C@H]3O[C@@H](n4cnc5c(N)ncnc54)[C@H](O)[C@@H]3O)[C@@H](O)[C@H]2O)c1,inactive,–
CN(C)CCC=C1c2ccccc2C(C)(C)c2ccccc21,inactive,–
CC(/C=C/C=C(\C)C(=O)O[C@@H]1O[C@H](CO[C@@H]2O[C@H](CO)[C@@H](O)[C@H](O)[C@H]2O)[C@@H](O)[C@H](O)[C@H]1O)=C\C=C\C=C(C)\C=C\C=C(/C)C(=O)O[C@@H]1O[C@H](CO[C@@H]2O[C@H](CO)[C@@H](O)[C@H](O)[C@H]2O)[C@@H](O)[C@H](O)[C@H]1O,inactive,–
O=C(O)c1cc(O)c2c(c1)[C@H]([C@H]1c3cc(C(=O)O)cc(O)c3C(=O)c3c(O[C@@H]4O[C@H](CO)[C@@H](O)[C@H](O)[C@H]4O)cccc31)c1cccc(O[C@@H]3O[C@H](CO)[C@@H](O)[C@H](O)[C@H]3O)c1C2=O,1.12 µM (active),–
CC(C)(C)C(=O)OCC(=O)[C@H]1CC[C@H]2[C@@H]3CCC4=CC(=O)CC[C@]4(C)[C@H]3CC[C@]12C,inactive,–
CC(=O)[O][Al][O]C(C)=O,–,-11.7% [at 9.73 µM] (inactive)
CCC(O)c1ccccc1 (stereo not given),inactive,–
N=C(N)c1ccc(/C=C/c2ccc(C(=N)N)cc2O)cc1,inactive,–
